LYPLA2 counter – counter-screen for PME1 inhibitors: inhibitors of human LYPLA2 | O95372 | recombinant LYPLA2, FP-Rh probe fluorescence polarization | inhibition, % at 5.9 µM | 0.38% of 320,000 active | AID 2177;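 active means inhibition above the screen-wide mean plus 3 SD, limit set per campaign, cut at about 26% in these data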;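 further: 0% = LYPLA2 with DMSO and 100% = wells lacking LYPLA2 enzyme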
LYPLA1 inh – counter-screen for PME1 inhibitors: inhibitors of human LYPLA1; O75608; recombinant LYPLA1, FP-Rh probe fluorescence polarization; inhibition, % at 5.9 µM; 0.16% of 320,000 active; AID 2174;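 active means inhibition above the mean of all tested compounds plus 3 SD, set per campaign, cut at about 14% in these data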;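 further: inhibitors block serine hydrolase probe labeling of LYPLA1 so polarization falls; 0% = enzyme with DMSO and 100% = wells lacking LYPLA1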
Target sequence (O75608 whole entry, looked up): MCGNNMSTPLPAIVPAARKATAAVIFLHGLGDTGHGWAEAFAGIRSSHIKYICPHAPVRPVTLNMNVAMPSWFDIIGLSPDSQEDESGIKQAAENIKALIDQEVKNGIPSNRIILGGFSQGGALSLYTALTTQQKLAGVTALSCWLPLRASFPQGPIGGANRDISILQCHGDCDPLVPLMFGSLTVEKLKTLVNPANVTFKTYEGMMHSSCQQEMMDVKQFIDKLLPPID
PAD4 inh – blocks human protein arginine deiminase 4 | inhibition, % at 6.36 µM | recombinant PAD4, RCA probe fluorescence polarization | 0.41% of 330,000 active | Q9UM07 | AID 485272;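 active means percent inhibition above a cutoff equal to the mean of all tested compounds plus 3 SD, cut at about 15% in these data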;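 further: 0% = PAD4 with RCA probe and DMSO and 100% = probe without PAD4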
PME-1 inh – PME-1 (human) inhibition; Q9Y570; recombinant PME-1, FP-Rh probe fluorescence polarization; inhibition, % at 5.9 µM; 0.53% of 320,000 active; AID 2130;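 active means inhibition above the campaign mean of all compounds plus 3 SD, cut at about 26% in these data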;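 further: competitive labeling of PME-1 active site by serine hydrolase directed probe; 0% = PME-1 with DMSO and 100% = wells lacking PME-1 enzyme; inhibitors block probe labeling so polarization falls and inhibition rises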
GSTO1 counter – counter-screen for RBBP9 inhibitors: inhibitors of human GSTO1; recombinant GSTO1, activity-based probe fluorescence polarization; 1.1% of 300,000 active; inhibition, % at 5.96 µM; P78417;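 active means inhibition above the campaign mean inhibition plus 3 SD, cut at about 35% in these data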;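 further: 0% = GSTO1-1 with DMSO and 100% = wells lacking GSTO1-1 enzyme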
Target sequence (P78417 whole entry, looked up): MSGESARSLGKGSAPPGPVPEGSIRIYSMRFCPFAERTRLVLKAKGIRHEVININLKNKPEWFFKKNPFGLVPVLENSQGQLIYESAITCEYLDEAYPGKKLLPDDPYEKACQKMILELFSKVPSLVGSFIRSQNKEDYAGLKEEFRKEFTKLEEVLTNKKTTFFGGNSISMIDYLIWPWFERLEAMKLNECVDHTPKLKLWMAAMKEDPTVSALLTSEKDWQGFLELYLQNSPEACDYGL
Fam108B inh – counter-screen for RBBP9 inhibitors: inhibitors of mouse Fam108B | recombinant Fam108B, FP-Rh probe fluorescence polarization | inhibition, % at 9.51 µM | 0.33% of 300,000 active | AID 1947;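 active means inhibition above the screen mean inhibition plus 3 SD, computed separately per campaign, cut at about 18% in these data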;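 further: inhibitors lower polarization as less probe binds the enzyme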
GSTO1 confirm – confirmation of human GSTO1 inhibitors; shares compounds with GSTO1 counter; recombinant GSTO1, probe fluorescence polarization; inhibition, % at 5.96 µM; 54% of 2,400 active; AID 2176;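 active means inhibition above the primary screen's cutoff, its mean inhibition plus 3 SD, cut at about 35% in these data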;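 further: loss of polarization as inhibitors block binding of rhodamine sulfonate ester activity probe; 0% = GSTO1 with DMSO and 100% = wells lacking GSTO1 enzyme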
GSTO1 ABPP inh – blocks recombinant human glutathione S-transferase omega 1 | shares compounds with GSTO1 counter | recombinant GSTO1, gel ABPP SE-Rh probe fluorescence | inhibition, % at 1 µM | 30% of 130 active;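 active means inhibition of the enzyme GSTO1 above about 75%, limit read from the data; inactive means inhibition below that limit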
* marks the source's active call; other numbers are inactive results; · = not tested or not shown. Hits are enriched below; roughly 1.8% of the tested compounds scored in any of these assays.

SMILES	LYPLA2 counter	LYPLA1 inh	PAD4 inh	PME-1 inh	GSTO1 counter	Fam108B inh	GSTO1 confirm	others
Cn1cc(C(=O)N/N=C/c2ccc([N+](=O)[O-])cc2)c2ccccc21	-15.2	-14.7	1.3	-9.9	-11.6	-15.1	·
COc1ccc(S(=O)(=O)Nc2c(O)ccc3ccccc23)cc1OC	-5.5	-4.3	-17.1	-5.3	44.8*	-3.2	7.6
COc1cc(/C=C2\CC/C(=C\c3cc(OC)c(O)c(OC)c3)C2=O)cc(OC)c1O	-20.5	-15.4	-4.0	-7.1	37.5*	-5.9	5.2
CCCc1ccccc1OCCNS(=O)(=O)c1cc2c(cc1C)OCC(=O)N2	-1.5	-5.2	3.5	-3.0	43.2*	4.3	30.3
Cc1ccc(-n2nc(C)c3c2OC(N)=C(C#N)C3c2ccc(C)o2)cc1 (configuration not stated)	1.1	0.2	-10.7	3.5	47.8*	3.1	11.5
Cc1ccc(-c2cc(O)cc3sc(=O)oc23)cc1C	-9.4	-11.5	6.6	-0.3	53.4*	3.5	7.8
O=C(O)c1cccc(Cn2c(Cl)c(/C=N/Nc3ccccc3)sc2=O)c1	5.2	7.3	2.9	7.5	50.0*	7.8	64.5*
COc1ccc(-n2nc(C(=O)NCC(=O)N3CCN(c4ccccc4)CC3)c3ccccc3c2=O)c(OC)c1	21.7	-1.7	2.3	4.4	2.6	1.4	·
Cc1ccc(S(=O)(=O)NCc2ccc(C(=O)NCCc3ccc(S(N)(=O)=O)cc3)cc2)cc1	-8.7	-7.3	-4.9	0.3	-5.0	-7.8	·
O=c1cc(-c2ccccc2)[nH]n1-c1nc2ccccc2[nH]1	-5.8	-6.2	-2.2	6.5	-9.2	9.4	·
CC(=O)c1c(N=CN(C)C)nc(C)nc1-c1ccccc1	-1.0	2.9	-0.5	0.4	7.7	-2.4	·
COc1ccc(-c2nc3ccccc3nc2-c2ccc(OC)c(OC)c2)cc1OC	1.6	-6.5	-0.4	-0.5	1.9	3.9	·
O=C(N=Nc1c(O)[nH]c2ccccc12)c1cccc(S(=O)(=O)N2CCCCC2)c1	-7.9	-4.2	-1.4	4.4	12.2	0.3	·
Cc1nnc(N/N=C/c2c(O)n(-c3cccc(C(F)(F)F)c3)c(=O)c3ccccc23)[nH]c1=O	1.5	-0.5	-3.3	2.4	39.1*	13.9	18.6
COc1cccc(/C=N/NC(=O)c2c(C)nc3ccc(Cl)cn23)c1O	-1.1	-1.5	-2.9	10.0	1.3	7.0	·
CC(C)(C)OC(=O)N1Cc2[nH]c3ccccc3c2C[C@@H]1C(=O)O	-10.8	-2.9	-0.1	0.3	·	·	·
CCC(Sc1nc(-c2ccccc2)c(C#N)c(=O)[nH]1)C(=O)Nc1nnc(C)s1 (configuration not stated)	0.3	0.0	0.6	-6.6	61.3*	-4.1	63.4*
CC(=O)Nc1nc(-c2ccc(Cl)cc2)nc(C)c1C(C)=O	-7.7	-2.4	0.3	-3.2	43.8*	1.1	4.1
CCCC(=O)N1CCN(c2ccc([N+](=O)[O-])c(NC(C)c3ccccc3)c2)CC1 (configuration not stated)	1.6	1.6	2.9	5.5	-13.3	1.2	·
CCc1nc(N2CCN(C(=O)CCl)CC2)c2c3c(sc2n1)CC(C)CC3 (configuration not stated)	-3.7	-0.8	2.4	1.8	63.2*	-2.0	78.7*	GSTO1 ABPP inh=51.0
Cc1ccc(S(=O)(=O)N2CCCCC2)cc1NS(=O)(=O)c1cccc(C(=O)O)c1	1.5	-0.8	2.0	-5.1	38.6*	1.1	31.6
Cc1cc(/C=C2\SC(=S)NC2=O)c(C)n1-c1cccc(O)c1	-5.3	-12.4	-28.6	-17.4	53.5*	3.8	51.3*
O=C1C(Cl)=C(Nc2ccccc2)C(=O)c2ccccc21	6.0	2.2	1.6	10.7	101.8*	11.9	89.7*
CCCN(C(=O)CCl)C1=CCCCC1	-5.1	-2.4	-3.6	0.1	38.2*	-2.9	57.9*	GSTO1 ABPP inh=63.0
